Measurements: PubChem BioAssay (Tox21)
Several values for one entry are separate records, joined by “and”; a condition that tells them apart may be missing. Equal entries are not always repeated. Inconclusive results are not listed. A structure can be active in one record and inactive in another. Activity calls are given as the source filed them. Unless noted, calls come from the whole dose curve; as a rule, active = well fitted curve in the direction sought with a large enough effect in the repeat runs; inconclusive = weak or mixed curves; inactive = no such curve, though single readings can be large; an effect the other way counts as inactive or inconclusive.

Legend:
[1] = qHTS assay for small molecule agonists of the p53 signaling pathway (AID 651631; calls by dose curve; note: nearly all actives have a fitted effect of over 15% in size)
Summary of the method: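 Fluorescence intensity from cleaved LiveBLAzer B/G substrate (2 h, room temperature) served as the signal. Beforehand, HCT-116 reporter cells bearing p53 response elements were treated 16 h at 37 °C with DMSO-dissolved compounds.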

[2] = qHTS assay for small molecules that induce genotoxicity in human embryonic kidney cells expressing luciferase-tagged ATAD5 (AID 651632); note: nearly all actives have a fitted effect of over 15% in size
Summary of the method: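 Cells were seeded at 2,000 per well, dosed with compound, and incubated 16 hr at 37C in 5% CO2. Luciferase activity was then quantified after a 30 min room-temperature incubation with Amplite.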

[3] = qHTS assay for small molecule agonists of the p53 signaling pathway - cell viability (AID 651633; calls by dose curve;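 note: p53RE-bla HCT reporter cells with a stable beta-lactamase p53 reporter; series mostly up to about 83 µM; nearly all actives have a fitted effect of over 30% in size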)
Summary of the method: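 Viability counter-read: CellTiter-Glo luminescence (30 min, room temperature) in the same p53RE-bla plates. These plates had been exposed to compounds for 16 h at 37 C.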

[4] = qHTS assay for small molecules that induce genotoxicity in human embryonic kidney cells expressing luciferase-tagged ATAD5 - cell viability (AID 651634; calls by dose curve; note: nearly all actives have a fitted effect of over 25% in size; note: potency is the fitted concentration of half-maximal effect)
Summary of the method: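 Cells (HEK293T, luciferase-tagged ATAD5) are seeded at 2,000 per well, dosed with compound or DMSO vehicle, and incubated 15.5 hr at 37C and 5% CO2. CellTiter-Fluor is added for 30 min before fluorescence is measured.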

[5] = qHTS assay for small molecule disruptors of the mitochondrial membrane potential - cell viability (AID 720634; calls by dose curve;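 note: human HepG2 liver cancer cells; series mostly up to about 83 µM; nearly all actives have a fitted effect of over 20% in size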)
Summary of the method: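 Cytotoxicity was measured by ATP quantitation in HepG2 wells that had first been treated with compound for 1 hr and stained with m-MPI dye; CellTiter-Glo incubation was 30 min at room temperature.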

[6] = qHTS assay to test for compound auto fluorescence at 590 nm (red) in HepG2 cells (AID 720674)
Summary of the method: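 Red autofluorescence (Ex/Em 540/590 nm, Rose Bengal sodium equivalents) was measured in HepG2 cells, 2,000 per well in MEM plus 10% FBS, plated overnight at 37 C. Readings were taken 1 hr after adding 23 nL compound or DMSO, at 37 C and 5% CO2.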

[7] = qHTS assay to test for compound auto fluorescence at 535 nm (green) in HepG2 cells (AID 720675)
[8] = qHTS assay to test for compound auto fluorescence at 460 nm (blue) in HEK293 cells (AID 720678)
Summary of the method: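 HEK293, 2,000 cells/well, 10% dialyzed FBS; attach 4-5 hr 37C; pin compound or DMSO; o/n 37C/5% CO2; fluorescence 405/460 nm; triamterene-equivalent units.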

[9] = qHTS assay to test for compound auto fluorescence at 590 nm (red) in HEK293 cells (AID 720679)
Summary of the method: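 Intensity at 540nm excitation and 590nm emission is reported as Rose Bengal sodium-equivalent autofluorescence. Measurements followed overnight exposure (37C, 5% CO2) of HEK293 cells, 2,000 per well, to 23 nL compound.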

[10] = qHTS assay for small molecule disruptors of the mitochondrial membrane potential (AID 720635); note: potency is the fitted concentration of half-maximal effect
Summary of the method: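 Mitochondrial membrane potential tracked with Mito-MPS dye, red aggregates (ex 540/em 590 nm) against green monomers (ex 490/em 535 nm). Compound treatment 1 hr at 37C, dye 30 min in HepG2.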

Measured: Potency

CC(C)(C#N)c1cc(Cn2cncn2)cc(C(C)(C)C#N)c1
not listed: [10]
inactive: all other assays above

CCCCCCO
not listed: [5]
inactive: all other assays above

CCNc1ccccc1
24.8 µM (active) and inactive: [10]
not listed: [5]
inactive: all other assays above

CC(C)OP(=O)(CP(=O)(OC(C)C)OC(C)C)OC(C)C
not listed: [10]
inactive: all other assays above

C=CCc1ccc(OC)c(OC)c1
not listed: [10]
inactive: all other assays above

Cc1ccc(C(C)C)c(O)c1
active: [10] 24.3 µM
not listed: [5]
inactive: all other assays above

C[Si]1(C)O[Si](C)(C)O[Si](C)(C)O[Si](C)(C)O1
not listed: [5]
inactive: all other assays above

CCNc1cccc(C)c1
not listed: [5]
inactive: all other assays above

CC1(C)NC(=O)NC1=O
not listed: [5]
inactive: all other assays above

CC(CCl)OP(=O)(OC(C)CCl)OC(C)CCl (centres undefined)
not listed: [5]
inactive: all other assays above

CCOC(=O)c1ccc(N)cc1
not listed: [5]
inactive: all other assays above

CNC(=S)N(C)C
not listed: [5]
inactive: all other assays above

CCCCCCCCCCO
not listed: [5]
inactive: all other assays above

CN1C(=O)CC[C@H]1c1cccnc1
not listed: [5]
inactive: all other assays above

CCCCCCCCCCCCCCCC(=O)OC(C)C
not listed: [5]
inactive: all other assays above

COc1ccc(C)cc1N
not listed: [5]
inactive: all other assays above

CC1(C)CC(N)CC(C)(CN)C1 (centres undefined)
not listed: [5]
inactive: all other assays above

Cc1ccc2ncccc2c1
not listed: [5]
inactive: all other assays above

Clc1ccccn1
not listed: [5]
inactive: all other assays above

CCCCCCCCCCCC(=O)OC
not listed: [5]
inactive: all other assays above

C=CC(C)CCCC(C)(C)O (centres undefined)
not listed: [10]
inactive: all other assays above

CC(C)CCCCCCCOC(=O)CCCCC(=O)OCCCCCCCC(C)C
not listed: [10]
inactive: all other assays above

CCCCCCCC=O
not listed: [5] | [10]
inactive: all other assays above

CC(=O)OCCOC(C)=O
not listed: [5] | [10]
inactive: all other assays above

CCCCCCCCCCCCCCCCO
not listed: [1] | [5]
inactive: all other assays above

CC(=O)OCc1ccco1
not listed: [1] | [3]
inactive: all other assays above

COc1ccc(N)c(C)c1
not listed: [1] | [5]
inactive: all other assays above

CC(=O)OCc1ccccc1
not listed: [1]
inactive: all other assays above

O=C(O)c1ccc(C(=O)O)c(C(=O)O)c1
not listed: [1]
inactive: all other assays above

CN(C)c1ccc(O)c2c1C[C@H]1C[C@H]3[C@H](N(C)C)C(=O)C(C(N)=O)=C(O)[C@@]3(O)C(=O)C1=C2O
not listed: [1]
inactive: all other assays above

Nc1nc(N)nc(-c2ccccc2)n1
not listed: [1]
inactive: all other assays above

OC1C(O)C(O)C(O)C(O)C1O (centres undefined)
not listed: [1] | [10]
inactive: all other assays above

CC(C)(C)c1cc(Cc2cc(C(C)(C)C)c(O)c(C(C)(C)C)c2)cc(C(C)(C)C)c1O
not listed: [1]
inactive: all other assays above

C=C(C)CNCC
not listed: [5] | [10]
inactive: all other assays above

CC(C)(Oc1ccc(CCNC(=O)c2ccc(Cl)cc2)cc1)C(=O)O
not listed: [1] | [5]
inactive: all other assays above

C[C@]12CCC(=O)C=C1CC[C@@H]1[C@@H]2[C@@H](O)C[C@@]2(C)[C@H]1CC[C@]2(O)C(=O)CO
inactive: [2] | [4] | [6] | [7] | [8] | [9]

C[C@]12CC[C@@H]3c4ccc(O)cc4CC[C@H]3[C@@H]1C[C@@H](O)[C@@H]2O
not listed: [2] | [4]
inactive: all other assays above

CC(C)c1cccc(C(C)C)c1
not listed: [1] | [3] | [10]
inactive: all other assays above

COC(=O)CCCC(=O)OC
not listed: [5] | [10]
inactive: all other assays above

CCCCCCCO
not listed: [1] | [5]
inactive: all other assays above

O=C(O)c1cc2ccccc2cc1O
active: [10] 54.1 µM and 54.5 µM
not listed: [1]
inactive: all other assays above

C=C(C)[C@H]1CC=C(C)C(=O)C1
not listed: [1] | [5] | [10]
inactive: all other assays above

CC(=O)OC1CC(C)OC(C)O1 (centres undefined)
not listed: [1] | [3]
inactive: all other assays above

CCCCCCC=O
not listed: [5] | [10]
inactive: all other assays above

O=[N+]([O-])c1ccc2nc[nH]c2c1
active: [10] 27.3 µM
not listed: [1] | [3]
inactive: all other assays above

Nc1ccc(Cl)c(N)c1
active: [10] 68.8 µM
not listed: [1]
inactive: all other assays above

O=S(=O)(O)c1ccc(N=Nc2c(O)ccc3cc(S(=O)(=O)O)ccc23)cc1
active: [4] 30.8 µM and 30.6 µM
not listed: [1] | [5] | [10]
inactive: all other assays above

OCc1ccccc1
not listed: [1] | [5]
inactive: all other assays above

N[C@H](Cc1c[nH]c2ccccc12)C(=O)O
not listed: [1] | [2]
inactive: all other assays above

N#Cc1ccccc1
not listed: [2] | [5]
inactive: all other assays above

CCCCC(C=O)CC (centres undefined)
not listed: [1]
inactive: all other assays above

O=C(O)Cn1c(=O)n(Cc2ccc(Br)cc2F)c(=O)c2ccc(Cl)cc21
not listed: [4] | [5] | [10]
inactive: all other assays above

NCCNCCN
not listed: [5] | [10]
inactive: all other assays above

O=c1[nH]cnc2[nH]ncc12
not listed: [1]
inactive: all other assays above

COc1ccc(CCC(C)=O)cc1
not listed: [1] | [10]
inactive: all other assays above

O=C1c2ccccc2CCc2ccccc21
active: [10] 31.3 µM
not listed: [1]
inactive: all other assays above

O=S(=O)(O)c1ccccc1
not listed: [1] | [2]
inactive: all other assays above

CC1(C)OC[C@@H]2O[C@@]3(C(=O)O)OC(C)(C)O[C@H]3[C@@H]2O1
not listed: [1] | [5]
inactive: all other assays above

CCCCOC(=O)c1ccc(N)cc1
not listed: [2]
inactive: all other assays above

CC(C)CC(C)O (centres undefined)
not listed: [1] | [3] | [5]
inactive: all other assays above

CCO[Si](CCC#N)(OCC)OCC
not listed: [1] | [5]
inactive: all other assays above
